Measured values reported in PubChem BioAssay.

Test system: not listed separately
Assay: RPMI8226 myeloma cell viability, profiling panel, resazurin fluorescence, basal, 24 h, PK04 Diversity Set (AID 1180);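 further: RPMI8826 multiple myeloma cell line at 5000 cells per well; test concentration not given here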
Details: higher = more signal

**Q.** With `CO[C@H]1O[C@H](CO)[C@@H](OC(=O)Nc2cccc(F)c2)[C@H](OC(=O)Nc2ccc3c(c2)OCO3)[C@@H]1OC(=O)Nc1ccc2c(c1)OCO2` as the compound, how does the z-score read?
**A.** -0.931

**Q.** For `O=C1C2C=CC(C(O)c3ccccn3)N(Nc3ccc([N+](=O)[O-])cc3)C2C(=O)N1c1ccccc1` (centres undefined), which z-score is on record?
**A.** -1.03

**Q.** Which z-score does the source give for `CC(C)N1C(=O)[C@@]2(Cc3ccccc31)c1ccccc1C(=O)N(Cc1ccccc1C(F)(F)F)[C@H]2c1ccc(CO)cc1` here?
**A.** 0.566

**Q.** For `CN1C2C=C(c3ccc(CO)cc3)C(C3C(=O)N(C(N)=O)C(=O)C32)C1C1CC1` (centres undefined), which z-score is on record?
**A.** -0.641

**Q.** Which z-score does the source give for `CC(C)C[C@@H]1NC(=O)[C@@H]2C[C@H](C(=O)NCCCCCNC(=O)CS)[C@H](c3ccc(O)cc3)N2C1=O` here?
**A.** 0.718

**Q.** With `CN(C)CCCCNC(=O)[C@H]1C[C@H]2C(=O)N[C@@H](CCCCN(C)C)C(=O)N2[C@H]1c1ccc(O)cc1` as the compound, how does the z-score read?
**A.** 1.82

**Q.** With `CCOC(=O)C[C@H]1[C@H](OC(=O)c2ccccc2-c2ccccc2)[C@@H](NC(=O)CC(C)C)c2cc(OCCCO)ccc2N1C(=O)c1ccccc1` as the compound, how does the z-score read?
**A.** -0.503

**Q.** For `CCCCCCc1nc(-c2ccc(OC)nc2)c(C)c2c1[Si](C(C)C)(C(C)C)OC2`, which z-score is on record?
**A.** 0.781

**Q.** Which z-score does the source give for `COCCCNC(=O)[C@]1(Cc2ccccc2CN=[N+]=[N-])N=C(c2ccc(OCCCO)cc2)O[C@@H]1c1ccccc1N=[N+]=[N-]` here?
**A.** -3.63

Biological target: E3 ubiquitin-protein ligase XIAP (Homo sapiens) (UniProt P98170)
Assay: XIAP binders, primary screen, biophysical, small-molecule microarray, fluorescence 635 nm (AID 1181);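 further: score merges 667 nm emission and signal to noise over triplicate slides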
Details: small-molecule microarray binding, higher = more signal

Chain of E3 ubiquitin-protein ligase XIAP (Homo sapiens) (P98170 whole entry, looked up): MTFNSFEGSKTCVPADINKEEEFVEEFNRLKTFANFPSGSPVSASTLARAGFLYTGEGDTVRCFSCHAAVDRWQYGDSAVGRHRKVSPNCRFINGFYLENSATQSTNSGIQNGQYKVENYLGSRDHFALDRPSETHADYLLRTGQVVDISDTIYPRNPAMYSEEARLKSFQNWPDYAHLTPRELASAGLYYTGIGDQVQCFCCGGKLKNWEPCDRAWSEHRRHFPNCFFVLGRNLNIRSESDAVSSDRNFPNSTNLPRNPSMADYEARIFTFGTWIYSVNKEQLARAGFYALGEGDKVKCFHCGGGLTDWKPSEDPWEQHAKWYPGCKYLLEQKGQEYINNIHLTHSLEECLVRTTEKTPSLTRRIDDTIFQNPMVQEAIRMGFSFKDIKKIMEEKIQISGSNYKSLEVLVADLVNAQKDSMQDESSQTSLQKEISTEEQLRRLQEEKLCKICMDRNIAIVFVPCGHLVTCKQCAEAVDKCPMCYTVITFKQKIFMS

**Q.** With `CC(C)c1ccc(NN2C(C(O)C(C)c3ccccc3)C=CC3C(=O)N(c4ccccc4)C(=O)C32)cc1` (centres undefined) as the compound, how does the composite z-score read?
**A.** 0.155

**Q.** Which composite z-score does the source give for `CC(C)C[C@@H]1NC(=O)[C@@H]2C[C@H](C(=O)NCCCCCCNC(=O)CS)[C@H](c3ccc(O)cc3)N2C1=O` here?
**A.** 0.291

**Q.** With `COC(=O)Cn1c(C(=O)N(C)C)cc2c1C[C@H]1CN(C(=O)c3ccccc3)[C@@](Cc3ccccc3)(C(=O)OC)[C@@H]21` as the compound, how does the composite z-score read?
**A.** 0.343

**Q.** For `COCCOC(=O)N1C(=O)[C@@]2(c3cc(C#CCC(C(=O)OC)C(=O)OC)ccc31)[C@H](c1ccc(O)cc1)N1[C@H](c3ccccc3)[C@H](c3ccccc3)OC(=O)[C@H]1[C@@H]2C(=O)N1CCc2cc(OC)c(OC)cc2C1`, which composite z-score is on record?
**A.** -0.0233

**Q.** Which composite z-score does the source give for `Cc1ccc(S[C@]2(C(=O)NCc3ccccc3)CC(=O)N(Cc3ccccc3C(F)(F)F)[C@@H]2c2ccc(CO)cc2I)cc1` here?
**A.** -0.135

**Q.** With `O=C1C2C=CC(C(O)C3CCCCC3)N(Nc3ccccc3F)C2C(=O)N1c1ccccc1` (centres undefined) as the compound, how does the composite z-score read?
**A.** -0.235

**Q.** Which composite z-score does the source give for `CC[C@H]1C2=C3C(CC[C@H]4C(OCc5ccc(F)cc5C(F)(F)F)OC[C@](C)([C@@H]34)N(C(=O)OC(C)(C)C)C2)C(COC(C)=O)C1COC(C)=O` (some centres undefined) here?
**A.** 0.48

**Q.** With `CC1CC/C=C\[C@H]2OC34C=CCN(CCN5CCOCC5)C(=O)[C@H]3N(C(CO)C(C)C)C(=O)[C@@H]4C2C(=O)O1` (some centres undefined) as the compound, how does the composite z-score read?
**A.** -0.0172

**Q.** Which composite z-score does the source give for `COC(=O)C[C@H]1O[C@]2(C(=O)N(C)c3ccccc32)[C@@H](C)[C@@H]1[Si](C)(C)c1ccccc1` here?
**A.** 0.135

**Q.** For `O=C1O[C@@H](c2ccccc2)[C@@H](c2ccccc2)N2[C@@H](c3ccc(OCCO)cc3)[C@]3(C(=O)Nc4ccc(C#CC5=CCCCC5)cc43)[C@@H](C(=O)Nc3nc4ccccc4s3)[C@H]12`, which composite z-score is on record?
**A.** -0.339

**Q.** Which composite z-score does the source give for `CCCCN1CC=CC23O[C@@H]4/C=C\CCCOC(=O)C4[C@H]2C(=O)N(CCCCCCO)[C@@H]3C1=O` (some centres undefined) here?
**A.** -0.159

**Q.** Which composite z-score does the source give for `COC(=O)[C@@]1(Cc2ccc(F)cc2)[C@H]2c3cc(C(=O)N(C)C)n(CCF)c3C[C@H]2CN1C(=O)c1ccccc1` here?
**A.** 0.179

**Q.** With `CCc1cccc(NC(=O)O[C@H]2[C@H](OC(=O)Nc3ccccc3-c3ccccc3)[C@H](OC(=O)Nc3ccccc3-c3ccccc3)[C@@H](OC)O[C@@H]2CO)c1` as the compound, how does the composite z-score read?
**A.** 0.146

**Q.** Which composite z-score does the source give for `C=C(COC)C(=O)CC[C@H](OC(C)=O)c1ccccc1OCCO` here?
**A.** 0.0153

**Q.** Which composite z-score does the source give for `COC(=O)C(CC#Cc1ccc2c(c1)[C@]1(C(=O)N2)[C@H](c2ccc(OCCO)cc2)N2[C@H](c3ccccc3)[C@H](c3ccccc3)OC(=O)[C@H]2[C@@H]1C(N)=O)C(=O)OC` here?
**A.** 0.13

**Q.** With `COc1ccc([Si](C)(C)[C@H]2[C@H](CC(=O)N(CCO)Cc3ccccc3)O[C@@]3(C(=O)N(Cc4cccc(N5CCCCC5=O)c4)c4ccccc43)[C@@H]2C)cc1` as the compound, how does the composite z-score read?
**A.** -0.0559

**Q.** With `COCCCNC(=O)[C@@]1(Cc2ccccc2I)c2ccccc2C(=O)N(Cc2ccccc2C(F)(F)F)[C@H]1c1ccc(CO)cc1` as the compound, how does the composite z-score read?
**A.** -0.223

**Q.** With `CC[C@@H](O[Si](C#C[Si](C(C)C)(C(C)C)C(C)C)(C(C)C)C(C)C)c1cn([C@H](C)c2ccccc2)nn1` as the compound, how does the composite z-score read?
**A.** -0.209

**Q.** Which composite z-score does the source give for `COCCOC(=O)N1C(=O)[C@@]2(c3cc(C#CCC(C(=O)OC)C(=O)OC)ccc31)[C@H](C(=O)N1CCc3cc(OC)c(OC)cc3C1)[C@H]1C(=O)O[C@H](c3ccccc3)[C@H](c3ccccc3)N1[C@@H]2c1ccccc1OCCO` here?
**A.** -0.226

**Q.** With `CCCNC(=O)[C@@]1(Sc2ccc(C)cc2)CC(=O)N(Cc2cc(C(F)(F)F)cc(C(F)(F)F)c2)[C@@H]1c1ccc(CO)cc1` as the compound, how does the composite z-score read?
**A.** -0.127

**Q.** For `Cc1ccc(S[C@]2(C(=O)NCc3ccccc3)CC(=O)N(Cc3ccccc3Cl)[C@@H]2c2ccc(CO)cc2)cc1`, which composite z-score is on record?
**A.** 0.0623

**Q.** For `CC1(C)OB(/C=C\CC(OC(=O)c2ccncc2)c2ccccc2)OC1(C)C` (centres undefined), which composite z-score is on record?
**A.** 0.0487

**Q.** For `COc1cc(Cc2cc3c(c(-c4ccccc4)n2)[Si](C(C)C)(C(C)C)OC3)cc(OC)c1OC`, which composite z-score is on record?
**A.** -0.305

**Q.** Which composite z-score does the source give for `C=CCOC(=O)[C@H]1[C@@H]2C(=O)O[C@@H](c3ccccc3)[C@@H](c3ccccc3)N2[C@@H](c2ccc(OCCOC(=O)[C@@H]3C[C@@H]4C(=O)N[C@@H](Cc5ccccc5)C(=O)N4[C@@H]3c3ccc(O)cc3)cc2)[C@]12C(=O)Nc1ccc(I)cc12` here?
**A.** 0.349

**Q.** With `CC1C2C(CCCO)=CC(C3C(=O)N(C(N)=O)C(=O)C23)N1Cc1cccc(OC(F)(F)F)c1` (centres undefined) as the compound, how does the composite z-score read?
**A.** -0.199

**Q.** For `COC(=O)[C@@]1(Cc2ccccc2)[C@H]2c3cc(C(=O)N(C)C)n(Cc4nc5ccccc5[nH]4)c3C[C@H]2CN1C(=O)c1ccccc1`, which composite z-score is on record?
**A.** 0.0747

**Q.** With `CO[C@H]1O[C@H](CO)[C@@H](OC(=O)Nc2cccc(F)c2)[C@H](OC(=O)Nc2ccc3c(c2)OCO3)[C@@H]1OC(=O)Nc1ccc2c(c1)OCO2` as the compound, how does the composite z-score read?
**A.** 0.0526

**Q.** For `O=C1C2C=CC(C(O)c3ccccn3)N(Nc3ccc([N+](=O)[O-])cc3)C2C(=O)N1c1ccccc1` (centres undefined), which composite z-score is on record?
**A.** 0.359

**Q.** Which composite z-score does the source give for `CC(C)N1C(=O)[C@@]2(Cc3ccccc31)c1ccccc1C(=O)N(Cc1ccccc1C(F)(F)F)[C@H]2c1ccc(CO)cc1` here?
**A.** 0.0377

**Q.** With `CN1C2C=C(c3ccc(CO)cc3)C(C3C(=O)N(C(N)=O)C(=O)C32)C1C1CC1` (centres undefined) as the compound, how does the composite z-score read?
**A.** -0.0745

**Q.** Which composite z-score does the source give for `CC(C)C[C@@H]1NC(=O)[C@@H]2C[C@H](C(=O)NCCCCCNC(=O)CS)[C@H](c3ccc(O)cc3)N2C1=O` here?
**A.** 0.302

**Q.** With `CN(C)CCCCNC(=O)[C@H]1C[C@H]2C(=O)N[C@@H](CCCCN(C)C)C(=O)N2[C@H]1c1ccc(O)cc1` as the compound, how does the composite z-score read?
**A.** -0.127

**Q.** Which composite z-score does the source give for `CCOC(=O)C[C@H]1[C@H](OC(=O)c2ccccc2-c2ccccc2)[C@@H](NC(=O)CC(C)C)c2cc(OCCCO)ccc2N1C(=O)c1ccccc1` here?
**A.** 0.0412

**Q.** With `CCCCCCc1nc(-c2ccc(OC)nc2)c(C)c2c1[Si](C(C)C)(C(C)C)OC2` as the compound, how does the composite z-score read?
**A.** 0.128

**Q.** With `COCCCNC(=O)[C@]1(Cc2ccccc2CN=[N+]=[N-])N=C(c2ccc(OCCCO)cc2)O[C@@H]1c1ccccc1N=[N+]=[N-]` as the compound, how does the composite z-score read?
**A.** 0.43
